PubChem BioAssay AID463075 (University of Pittsburgh Molecular Library Screening Center, 2010)
The campaign covered roughly 220,000 compounds. About 150 (0.068%) were called active.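 How the source made its calls: active means activation, meaning protection from cell death, of at least 50% relative to plate controls; inactive means activation below 50%.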 Only a selection was taken, and actives are over-represented in it overall.

test: inhibitors of TNF-alpha triggered necroptosis, primary screen, cell-based, Jurkat FADD-/-, single concentration (AID 463075); details: Jurkat FADD-/- TNF necroptosis rescue, ATP luminescence, 24 h; at 10 µM; hits give high values; 0 = TNF only, 100 = no-TNF cells;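 further: necroptosis triggered by 40 ng/mL TNF-alpha added together with compound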

Row | SMILES | activation (protection from cell death)
1 | CCOC(=O)c1cc(Sc2ccccc2N)cc(C(=O)OCC)n1 | 0.0548% (inactive)
2 | O=C(c1ccc(S(=O)(=O)c2ccccc2)cc1)N1CCCCCC1 | 1.36% (inactive)
3 | CCN(CC)C(=O)CSc1nnc(CNc2ccc(F)cc2)n1Cc1ccco1 | 0.256% (inactive)
4 | CC1COc2ccccc2N1S(=O)(=O)c1ccccc1 (stereo unspecified) | -0.217% (inactive)
5 | NS(=O)(=O)c1ccc(NC(=S)NC(=O)c2cccc(Br)c2)cc1 | -0.737% (inactive)
6 | COc1ccc(S(=O)(=O)N2CCN(C(=O)c3cc(C)oc3C)CC2)cc1 | 2.28% (inactive)
7 | O=C1CC(NNc2ccccc2)C(=O)N1c1cccc(Cl)c1 (stereo unspecified) | -2.98% (inactive)
8 | CCOC(=O)C1=C(c2ccccc2)NC(=S)NC1c1ccc(Cl)cc1 (stereo unspecified) | -2.28% (inactive)
9 | CC(=O)Nc1ccn(Cc2c(F)cccc2Cl)n1 | 88% (active)
10 | CC(NC(=S)NNS(=O)(=O)c1ccc(C(C)(C)C)cc1)c1ccccc1 (stereo unspecified) | 5.41% (inactive)
11 | Cc1cccc(N2CCN(C(=O)/C=C/c3ccco3)CC2)c1C | -4.02% (inactive)
12 | CCc1ccccc1NC(=O)CN(c1ccc(OC)cc1OC)S(=O)(=O)c1ccccc1[N+](=O)[O-] | 0.342% (inactive)
13 | O=C(Nc1ccn(Cc2ccccc2)n1)c1cccc(F)c1 | 3.16% (inactive)
14 | Cc1cc([N+](=O)[O-])nn1Cc1ccc(F)cc1 | 76.6% (active)
15 | COc1ccc(C(=O)NC2CCN(C(=S)Nc3ccccc3)CC2)cc1 | 0.717% (inactive)
16 | COC(=O)CCNC(=O)c1ccc2[nH]c(C)c(C)c2c1 | -0.237% (inactive)
17 | c1ccc(-c2csc(N3CCc4ccccc4C3)n2)cc1 | -3.03% (inactive)
18 | CCN(CC)c1ccc(C(=O)c2cnc(/N=C/N(C)C)s2)cc1 | 2.87% (inactive)
19 | FC(F)(F)c1cc(C(F)(F)F)c2ccc(N3CCN(c4ccccc4)CC3)nc2n1 | -0.212% (inactive)
20 | COc1ccc(C(=S)Nc2ccccc2)cc1 | -4.07% (inactive)
21 | Cc1cc(C(=O)OCC(=O)Nc2ccc(F)c(F)c2)c(C)o1 | 3.31% (inactive)
22 | CCc1cc(CNC(=O)CC2C(=O)NCCN2Cc2ccccc2C(F)(F)F)on1 (stereo unspecified) | 1.76% (inactive)
23 | CC(C)CNC(=O)C(=O)NCc1ccccc1 | 1.96% (inactive)
24 | COC(=O)COc1cccc2c(=O)n(CC(=O)NCc3ccccc3)ccc12 | -12.7% (inactive)

Row | SMILES | activation (protection from cell death)
25 | Oc1ccc(/C=N/Nc2ccc(C(F)(F)F)cn2)cc1O | 30.8% (inactive)
26 | COc1cccc(CC(=O)N2CCCC(CCC(=O)N3CCN(c4ccccn4)CC3)C2)c1 (stereo unspecified) | 2.68% (inactive)
27 | CCc1cccc(CC)c1NC(=O)COc1ccccc1C(=O)c1cc(C#N)c(=O)n(C2CCCCC2)c1 | 1.06% (inactive)
28 | O=C(CSc1nnc(-c2ccncc2)o1)NCc1ccc(Cl)cc1 | 3.12% (inactive)
29 | CCC1CO/C(=C(\C(=C(Cl)Cl)N2CCOCC2)[N+](=O)[O-])N1 (stereo unspecified) | 0.241% (inactive)
30 | CCn1c2ccccc2c2cc(CC(N)=O)ccc21 | -1.12% (inactive)
31 | Cc1nnsc1C(=O)Nc1cccc(Cl)c1C | 5.62% (inactive)
32 | CCn1cc(C(=O)Nc2cc(C)ccc2C)c(=O)c2ccc(C)nc21 | 0.491% (inactive)
33 | CCOC(=O)/C(=N\Nc1cc(Cl)ccc1Cl)N1CCN(C)CC1 | 7.63% (inactive)
34 | CCN1C(=O)/C(=C2/Sc3ccc(OC)cc3N2C)SC1=Nc1ccc(C)cc1 | -1.29% (inactive)
35 | O=C(NCCCCCCCCCNC(=O)C(F)(F)F)C(F)(F)F | -0.812% (inactive)
36 | CCc1ccc(C2C(C#N)=C(N)N(N3CCOCC3)C3=C2C(=O)CC(C)(C)C3)s1 (stereo unspecified) | 0.137% (inactive)
37 | COCCCNC(=O)C1CCC(CNS(=O)(=O)c2ccc(OC)cc2)CC1 (stereo unspecified) | 1.04% (inactive)
38 | C=CCOc1c(CNn2cn[nH]c2=S)cccc1OC | -0.439% (inactive)
39 | Cc1ccc(S(=O)(=O)NCCc2nnc3ccc(SCc4cccnc4)nn23)cc1 | -0.101% (inactive)
40 | NC(=O)c1ccc(NC(=O)COC(=O)C(Cc2ccccc2)NC(=O)c2ccccc2)cc1 (stereo unspecified) | 0.97% (inactive)
41 | Cc1nnc(Nc2ccccc2F)s1 | 0.78% (inactive)
42 | CCNc1ccc(C(=O)OCC(=O)N2c3ccccc3NC(=O)C2(C)C)cc1[N+](=O)[O-] | 1.58% (inactive)
43 | CCC(C)n1c(-c2cc(OC)c(OC)c(OC)c2)nc2nc3ccccc3nc21 (stereo unspecified) | -16.6% (inactive)
44 | Cc1cccc(NC(=O)c2nc[nH]c2C(=O)NCC(=O)OCc2ccccc2)c1 | -9.45% (inactive)
45 | O=C1CC(c2ccccc2)C(=O)N1c1cccc(O)c1 (stereo unspecified) | 52% (active)
46 | C=C(C)COc1ccc(-c2nc(N)ncc2-c2ccccc2OC)c(O)c1 | 1.21% (inactive)
47 | Cc1cc([N+](=O)[O-])nn1CCCC(=O)Nc1cccnc1Cl | 0.812% (inactive)
48 | Cc1ccc(N2C(=O)SC(N(CC(=O)O)c3ccc(C)cc3)C2=O)cc1 (stereo unspecified) | 0.355% (inactive)

Row | SMILES | activation (protection from cell death)
49 | CN(C)/C=C/C(=O)c1cnc2sccn2c1=O | -0.24% (inactive)
50 | CC1CCc2c(nc3ncnn3c2Nc2ccc(OC(F)(F)F)cc2)C1 (stereo unspecified) | -5.14% (inactive)
51 | CN(C)CCNC(=O)/C(=C/c1cccc([N+](=O)[O-])c1)NC(=O)c1ccccc1 | 2.51% (inactive)
52 | CCN(Cc1ccncc1)C(=O)c1cccc(S(=O)(=O)N2CCOCC2)c1 | 0.919% (inactive)
53 | COc1ccc(CC(=O)NCc2nnc(SCC(=O)Nc3ncc(C)s3)n2C)cc1 | 1.73% (inactive)
54 | O=c1ccnc(Nc2ccc(Cl)cc2)[nH]1 | 2.1% (inactive)
55 | O=S(=O)([N-]c1nc2ccccc2nc1-[n+]1ccc(Cc2ccccc2)cc1)c1ccc(Br)s1 | -3.84% (inactive)
56 | O=[N+]([O-])c1ccc(N/N=C2/CCCCC2c2ccccn2)c([N+](=O)[O-])c1 (stereo unspecified) | 2.74% (inactive)
57 | CCCOc1ccc(Cc2c(Cl)nc(SC)nc2NC)cc1 | -4.22% (inactive)
58 | COc1cc(OC)cc(C(=O)NC2CCN(C(=O)N3c4ccccc4Sc4ccccc43)CC2)c1 | -2.58% (inactive)
59 | CCN=c1sc(C(=O)Nc2ccccc2)c(C)n1CC | 1.57% (inactive)
60 | COc1ccc(Br)cc1C(=O)Nc1cccc(C)c1C | 0.986% (inactive)
61 | Cc1ccc2nc(SC(C)C(=O)NCc3ccco3)[nH]c2c1 (stereo unspecified) | -0.614% (inactive)
62 | CCN(CC)CCNC(=O)c1ccc(NC(=O)c2c(F)cccc2Cl)cc1 | -0.132% (inactive)
63 | CNC(=O)c1c(NC(NC(=O)c2ccco2)C(=O)c2ccc(Cl)cc2)sc2c1CCCC2 (stereo unspecified) | 0.421% (inactive)
64 | O=C(Cc1cccc2ccccc12)NNC(=O)Nc1ccc(Cl)cc1 | 7.05% (inactive)
65 | N#Cc1c(-c2ccc(Cl)cc2)c2c([nH]c1=S)CCCC2 | -2.48% (inactive)
66 | CN1C(C)(C)CC(NC(=O)CCC(=O)NC2CC(C)(C)N(C)C(C)(C)C2)CC1(C)C | 0.679% (inactive)
67 | CCN(C(=O)COc1cccnc1[N+](=O)[O-])C1CCS(=O)(=O)C1 (stereo unspecified) | 0.598% (inactive)
68 | Cc1ccc(S(=O)(=O)N(C)C)cc1NC(=O)COC(=O)c1c(C)noc1C | 0.89% (inactive)
69 | Cc1cc(C(=O)COC(=O)C2CC2)c(C)n1-c1ccc(F)cc1 | -0.153% (inactive)
70 | CC(C)c1nc(CNC(=O)CC2C(=O)NCCN2Cc2ccoc2)cs1 (stereo unspecified) | -0.307% (inactive)
71 | COc1ccc(/C=C/C(=O)c2cc(Br)ccc(=O)c2O)cc1 | -1.56% (inactive)
72 | COc1ccc(N(CC(=O)NC2CCCCC2)S(=O)(=O)c2c(C)[nH]c(=O)[nH]c2=O)cc1 | -0.527% (inactive)

Row | SMILES | activation (protection from cell death)
73 | COC(=O)c1ccc(CN(c2ccccc2OC)S(=O)(=O)c2cccs2)o1 | 0.0719% (inactive)
74 | Cc1ccc(S(=O)(=O)N2CCN(CC(=O)N/N=C/c3cc([N+](=O)[O-])ccc3Cl)CC2)cc1 | 4.63% (inactive)
75 | O=C(O)c1ccccc1-c1ccccc1C(=O)NCc1cccnc1 | 0.395% (inactive)
76 | CCCCN(C)CCNC(=O)CSCc1ccc(C)cc1 | 1.41% (inactive)
77 | O=C(Cc1c(F)cccc1Cl)Nc1ccc(-n2cnnn2)cc1 | 0.184% (inactive)
78 | Clc1ncn(CCOc2ccccc2)c1Cl | 3.48% (inactive)
79 | COC(=O)c1ccc(NC(=O)CSc2nncc3ccc(OC)c(OC)c23)cc1 | -0.335% (inactive)
80 | CN(C)Cc1ccc(F)cc1Sc1cc(Cl)ccc1Cl | 0.603% (inactive)
81 | COc1cc(C=O)ccc1Oc1nnnn1-c1ccccc1 | -3.04% (inactive)
82 | CC(C)(C)C(=O)N1CCC[C@@]1(CO)C(=O)O | 1.03% (inactive)
83 | C[C@@H]1C[C@@H]2O[C@H]2/C=C\C=C\C(=O)Cc2c(Cl)c(O)cc(O)c2C(=O)O1 | 36.6% (inactive)
84 | CCCCCCCNc1nc(Cl)nc(NCCO)n1 | 5.58% (inactive)
85 | CN(C)CCCn1c(SCCN2C(=O)c3ccccc3C2=O)nc2ccccc2c1=O | 0.858% (inactive)
86 | C=CCCN(Cc1ccccc1)S(=O)(=O)c1ccccc1Br | -2.9% (inactive)
87 | Cc1ccc(S(=O)(=O)/N=C(/NC(=S)Nc2c(C)n(C)n(-c3ccccc3)c2=O)c2ccccc2)cc1 | 0.616% (inactive)
88 | CCOc1ccc(NC(=O)C2CC(=O)N=C(N)S2)cc1 (stereo unspecified) | 0.442% (inactive)
89 | C=CCNC(=O)c1cc2nc(C3CC3)cc(C(F)F)n2n1 | 0.00242% (inactive)
90 | COc1ccc(NC(=S)N2N=CCC2c2ccccc2)cc1 (stereo unspecified) | 87.5% (active)
91 | O=C(CCc1ccccc1)Nc1ncc([N+](=O)[O-])s1 | 9.81% (inactive)
92 | C/C(CC(C)C)=N\Oc1nc(C)cc(C)n1 | 1.02% (inactive)
93 | CCn1c2ccccc2c2cc(NC(=O)C/C(C)=N/NC(=O)c3ccccc3N)ccc21 | -9.27% (inactive)
94 | Cc1ccc(NC(=O)c2ccc(Oc3ncccn3)cc2)cc1 | -0.146% (inactive)
95 | O=C(Nc1ccc(F)cc1)c1cc2c(s1)CCCC2 | -1.43% (inactive)
96 | O=c1cc(N2CCCCC2)c(-c2ccccc2)nn1Cc1cccc(F)c1 | -0.813% (inactive)
